Measured values taken from the supplement of paper PMC11219838.
A number with no mark means an inactive call.

Experiments:
Conditions in all cases: 60 µM; 5 days; temperature: 20 °C
Meloidogyne hapla J2 = experiment: proportion of mobile M. hapla J2 relative to DMSO control (fraction of DMSO control); higher = more viable, less nematicidal, active = 0.7 or less
Outline: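 Sealed 96-well plates, each well holding around 25 M. hapla J2 in distilled water with compound pinned to 60 µM final (0.6% v/v DMSO), were shaken at 200 rpm for 5 days at 20 °C. Then 2 µL of 1 M NaOH was added to each well. Microscope-scored mobility was normalised to the mean of DMSO-only wells from the same plate. Eight such wells were on each plate, and the two biological replicates were averaged.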

[1] = system: Caenorhabditis elegans dauer (daf-2(e1370)); experiment: proportion of mobile C. elegans dauer larvae relative to DMSO control (fraction of DMSO control); higher = more viable, less nematicidal, active = 0.63 or less; extreme values may be limits of the assay
Outline: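 Synchronized C. elegans daf-2(e1370) larvae were held at 25 °C for 48 h on MYOB plates with E. coli OP50 to form dauers, and about 20 dauers were added per 96-well well in liquid NGM. Compound was pinned to 60 µM final (0.6% v/v DMSO), and sealed plates were shaken at 200 rpm for 5 days at 20 °C. The proportion of mobile worms was scored under a dissection microscope relative to DMSO controls and averaged over two biological replicates.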

Ditylenchus dipsaci = experiment: proportion of mobile D. dipsaci (mixed stage) relative to DMSO control (fraction of DMSO control); higher = more viable, less nematicidal, active = 0.86 or less; extreme values may be limits of the assay
Outline: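 Mobility, expressed relative to DMSO controls, is the mean of two biological replicates. The test organisms were D. dipsaci grown on pea plants in Gamborg B-5 agar and extracted into water by filter funnel, with about 20 added per well of a 96-well plate in distilled water. Compound was pinned to 60 µM final (0.6% v/v DMSO), plates were sealed and shaken at 200 rpm for 5 days at 20 °C, and mobile worms were scored under a microscope once 2 µL 1 M NaOH had been added.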

SMILES | proportion of mobile M. hapla J2 (Meloidogyne hapla J2) | proportion of mobile C. elegans dauer larvae [1] | proportion of mobile D. dipsaci (Ditylenchus dipsaci)
NC(=O)COc1ccccc1-c1nc(-c2ccccc2Cl)no1 | 0.851 | 1 | 1
CCc1ccc(OCc2nc(-c3ccc(Cl)cc3)no2)cc1 | 1.03 | 1 | 1
Cc1ccoc1-c1nnc(-c2ccco2)o1 | 0.949 | 1 | 0.833 (active)
Fc1cccc(Cl)c1CSc1nnc(-c2ccccc2Cl)o1 | 0.988 | 1 | 1
CCOc1ccccc1NC(=O)CSc1nnc(-c2ccccc2)o1 | 0.977 | 1 | 1
Cc1ccccc1OCc1nc(-c2ccccc2)no1 | 0.821 | 1 | 1
CC(Sc1nnc(-c2ccccc2)o1)C(=O)Nc1nccs1 (stereo not given) | 1 | 1 | 1
COc1cccc(-c2nc(-c3ccc(Br)cc3)no2)c1 | 0.997 | 0.6 (active) | 1
CCc1ccc(NC(=O)CSc2nnc(-c3ccc(Cl)cc3Cl)o2)cc1 | 0.785 | 1 | 1
COc1ccc(-c2nnc(SCC(=O)Nc3c(F)cc(F)cc3Br)o2)cc1 | 1.03 | 1 | 1
CCN(CC)C(=O)CSc1nnc(-c2cccc(Cl)c2)o1 | 0.922 | 1 | 1
CC(C)(C)c1ccc(OCc2nc(-c3ccccc3)no2)cc1 | 0.987 | 1 | 1
COc1cccc(-c2noc(-c3ccc(C)cc3)n2)c1 | 0.948 | 0 (active) | 1
CCOc1ccccc1-c1nc(-c2ccc(F)cc2)no1 | 1.06 | 1 | 1
c1ccc(-c2nnc(SCc3nc4ccccc4[nH]3)o2)cc1 | 1.04 | 1 | 1
Fc1ccc(-c2nc(-c3ccc(Cl)cc3)no2)cc1 | 0.919 | 1 | 1
COc1nc(-c2ccc(Cl)cc2)ccc1-c1noc(C)n1 | 1.03 | 1 | 1
Cc1nc(CSc2nnc(-c3ccccc3)o2)cs1 | 0.282 (active) | 1 | 1

SMILES | proportion of mobile M. hapla J2 (Meloidogyne hapla J2) | proportion of mobile C. elegans dauer larvae [1] | proportion of mobile D. dipsaci (Ditylenchus dipsaci)
COc1ccc(-c2nnc(SCC(=O)Nc3ccc(Br)cc3C(C)C)o2)cc1 | 1 | 1 | 1
COc1ccccc1-c1noc(-c2ccccc2F)n1 | 0.91 | 1 | 1
c1ccc(CSc2nnc(-c3cccnc3)o2)cc1 | 0.391 (active) | 1 | 1
Fc1ccc(CSc2nnc(-c3ccccn3)o2)cc1 | 0.846 | 1 | 1
Clc1cccc(-c2nc(-c3ccccc3Cl)no2)c1 | 0.991 | 1 | 1
Clc1ccccc1CSc1nnc(-c2ccncc2)o1 | 0.974 | 1 | 1
CC(C)Oc1ccc(-c2nc(-c3ccccc3)no2)cc1 | 0.993 | 1 | 1
Cc1ccccc1OCc1nc(-c2ccc(Br)cc2)no1 | 0.788 | 1 | 1
COc1ccccc1-c1nnc(SCC(=O)Nc2ccc(F)cc2)o1 | 0.995 | 1 | 1
CC(C)Oc1ccc(-c2nc(-c3ccncc3)no2)cc1 | 1 | 0 (active) | 0.941
Clc1ccc(OCc2nc(-c3ccccc3)no2)cc1 | 1.04 | 1 | 1
Clc1ccc(-c2noc(-c3ccncc3)n2)cc1 | 0.784 | 1 | 1
Cc1ccc(C(=O)CSc2nnc(-c3ccccc3)o2)cc1 | 0.968 | 1 | 1
Cc1ccc(-c2noc(COc3cc(C)ccc3C)n2)cc1 | 0.994 | 1 | 1
O=C(Nc1ccccc1-c1nc(-c2cccnc2)no1)c1cccs1 | 1.02 | 1 | 1
COc1ccc(Cl)cc1NC(=O)CSc1nnc(-c2ccco2)o1 | 0.917 | 1 | 1
COc1cccc(-c2noc(COc3cc(C)ccc3C)n2)c1 | 0.873 | 1 | 1
